Inconclusive results are not listed. Active and inactive are the calls of the source. Calls come from the whole dose curve; as a rule, active = well fitted curve in the direction sought with a large enough effect; inconclusive = small, poorly fitted or top-dose-only effect, or another doubt; inactive = no such curve, though single readings can be large; an effect the other way counts as inactive or inconclusive.

Assay [1] addresses N-terminal Xaa-Pro-Lys N-methyltransferase 1 (Homo sapiens) (UniProt Q9BV86). Description: qHTS Assay for Inhibitors of N-terminal methyltransferase 1 (NTMT1): LOPAC validation of the NTMT1 SAHH-coupled ThioGlo3 Assay (AID 1347143). Note: nearly all actives have a fitted effect of over 70% in size. Note: potency is the fitted concentration of half-maximal effect. In short, it runs like this: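 Fluorescence read-out (excitation 340nm, emission 450nm) of SAH-derived thiol, measured via SAHH coupling and ThioGlo3, taken immediately and after a 30 min room-temperature reaction, then normalized to the background read. Enzyme: NTMT1 at 125nM; cofactor SAM 100uM in the added reagent.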
(In general: In qHTS, concentration-response curves come from the screen itself.)

Assay [2] has as its system Zika virus NS2B-NS3 protease (unlinked). Kind of assay: Optimization of GU AMC qHTS for Zika virus inhibitors: Unlinked NS2B-NS3 protease assay (AID 1347151). Note: nearly all actives have a fitted effect of over 80% in size. Note: potency is the fitted concentration of half-maximal effect. In short, it runs like this: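 Unlinked protease (25 nM final); buffer 10 mM Tris-HCl pH 8.0 + 0.01% Tween 20; AMC substrate; 15 min RT, dark; Δfluorescence normalized to no-inhibitor/no-enzyme controls; 4-parameter Hill fit.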

In assay [3] the test system is Zika virus NS2B-NS3 protease. Kind of assay: Primary screen GU AMC qHTS for Zika virus inhibitors (AID 1347154). Note: nearly all actives have a fitted effect of over 70% in size. In short, it runs like this:
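Unlinked Zika NS2B hydrophilic domain/NS3 protease domain noncovalent complex (25 nM final) in 10 mM Tris-HCl pH 8.0, 0.01% Tween 20, with AMC peptide substrate. Fluorescence (ex 340, em 450 nm) change over 15 min, room temperature; percent inhibition fitted to 4-parameter Hill equation.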

Assay [4] in a line: qHTS of pediatric cancer cell lines to identify multiple opportunities for drug repurposing: Confirmatory screen for DAOY cells (AID 1347114). Note: potency is the fitted concentration of half-maximal effect; nearly all actives have a fitted effect of over 65% in size. Summed up: (§1)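 Viability measured as metabolically active cells via CellTiter-Glo luminescence following 48 hours of compound exposure, 11-point dilutions in confirmatory testing. 500-1,000 cells/well plated 5 hours before dosing; controls were DMSO and 2.3 µM bortezomib.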

The nature of assay [5]: qHTS of pediatric cancer cell lines to identify multiple opportunities for drug repurposing: Confirmatory screen for SJ-GBM2 cells (AID 1347116). Note: nearly all actives have a fitted effect of over 60% in size. In short, it runs like this: as §1
The nature of assay [6]: qHTS of pediatric cancer cell lines to identify multiple opportunities for drug repurposing: Confirmatory screen for control Hh wild type fibroblast cells (AID 1347121). Note: nearly all actives have a fitted effect of over 70% in size. In short, it runs like this: (§2)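 Cells (500-1,000/well) in growth media were settled 5 h at 37 degrees C, then given compounds for 48 h. Viability was read as CellTiter-Glo luminescence. Primary runs used MIPE at 11 points (0.78 nM-46 µM) and NPC at 8 points (0.59 nM-46 µM); follow-ups used 11 points.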

Assay [7] can be described thus: qHTS of pediatric cancer cell lines to identify multiple opportunities for drug repurposing: Confirmatory screen for U-2 OS cells (AID 1347122). Note: potency is the fitted concentration of half-maximal effect; nearly all actives have a fitted effect of over 65% in size. In short, it runs like this: as §2
Assay [8] can be described thus: qHTS of pediatric cancer cell lines to identify multiple opportunities for drug repurposing: Confirmatory screen for Rh41 cells (AID 1347123).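 Note: potency is the fitted concentration of half-maximal effect; 48 h compound exposure; nearly all actives have a fitted effect of over 60% in size.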 Summed up: as §2
Assay [9] is described as follows: qHTS of pediatric cancer cell lines to identify multiple opportunities for drug repurposing: Confirmatory screen for Saos-2 cells (AID 1347127). Note: nearly all actives have a fitted effect of over 60% in size. Note: potency is the fitted concentration of half-maximal effect. In short, it runs like this:
as §2

The target of assay [10] is Furin (Homo sapiens) (UniProt P09958). Description: Furin counterscreen qHTS for Zika virus inhibitors (AID 1347149). Note: nearly all actives have a fitted effect of over 70% in size. Note: potency is the fitted concentration of half-maximal effect. Summed up: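 Fluorogenic cleavage of BOC-RVRR-AMC (2 microM final, Km ~15 µM) was monitored (ex 340, em 450 nm) at 37C after 15 min RT preincubation of 5 nM furin with compounds in HEPES pH 7.0 buffer with CaCl2 and Triton X-100. Percent inhibition was fitted to a 4-parameter Hill curve.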
In general terms: Counterscreens check selectivity or assay interference.

The test system of assay [11] is Zika virus NS2B-NS3 protease (unlinked complex). Kind of assay: Confirmatory screen GU AMC qHTS for Zika virus inhibitors (AID 1347153). Note: nearly all actives have a fitted effect of over 70% in size. In short, it runs like this:
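Compounds were preincubated 15 min at room temperature with 25 nM noncovalent NS2B-NS3 protease at pH 8.0; AMC substrate added at 10 microM and 15-min fluorescence gain (340/450 nm) converted to percent inhibition, fitted 4-parameter.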

Assay [12] deals with Zika virus NS2B-NS3 protease (linked construct). Description: Confirmatory screen NINDS AMC qHTS for Zika virus inhibitors (AID 1347152). In short, it runs like this: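 Enzyme (1 nM, linked construct) was preincubated with compound for 15 minutes at room temperature in 10 mM Tris-HCl pH 8.0 with 0.01% Tween 20. Bz-Nle-Lys-Arg-Arg-AMC was then added to 10 microM, and AMC fluorescence was recorded immediately and after 15 minutes.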

Assay [13] in a line: qHTS of pediatric cancer cell lines to identify multiple opportunities for drug repurposing: Confirmatory screen for MG 63 (6-TG R) cells (AID 1347119). Note: nearly all actives have a fitted effect of over 55% in size. In short, it runs like this: as §2
Assay [14] is described as follows: qHTS of pediatric cancer cell lines to identify multiple opportunities for drug repurposing: Confirmatory screen for NB-EBc1 cells (AID 1347115).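 Note: cells exposed to compound for 48 h before the viability read; nearly all actives have a fitted effect of over 45% in size.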 In short, it runs like this:
as §2

Assay [15] can be described thus: qHTS of pediatric cancer cell lines to identify multiple opportunities for drug repurposing: Confirmatory screen for Rh18 cells (AID 1347125). Note: nearly all actives have a fitted effect of over 55% in size. In short, it runs like this: as §2

Sequence of Furin (Homo sapiens) (P09958 whole entry, looked up): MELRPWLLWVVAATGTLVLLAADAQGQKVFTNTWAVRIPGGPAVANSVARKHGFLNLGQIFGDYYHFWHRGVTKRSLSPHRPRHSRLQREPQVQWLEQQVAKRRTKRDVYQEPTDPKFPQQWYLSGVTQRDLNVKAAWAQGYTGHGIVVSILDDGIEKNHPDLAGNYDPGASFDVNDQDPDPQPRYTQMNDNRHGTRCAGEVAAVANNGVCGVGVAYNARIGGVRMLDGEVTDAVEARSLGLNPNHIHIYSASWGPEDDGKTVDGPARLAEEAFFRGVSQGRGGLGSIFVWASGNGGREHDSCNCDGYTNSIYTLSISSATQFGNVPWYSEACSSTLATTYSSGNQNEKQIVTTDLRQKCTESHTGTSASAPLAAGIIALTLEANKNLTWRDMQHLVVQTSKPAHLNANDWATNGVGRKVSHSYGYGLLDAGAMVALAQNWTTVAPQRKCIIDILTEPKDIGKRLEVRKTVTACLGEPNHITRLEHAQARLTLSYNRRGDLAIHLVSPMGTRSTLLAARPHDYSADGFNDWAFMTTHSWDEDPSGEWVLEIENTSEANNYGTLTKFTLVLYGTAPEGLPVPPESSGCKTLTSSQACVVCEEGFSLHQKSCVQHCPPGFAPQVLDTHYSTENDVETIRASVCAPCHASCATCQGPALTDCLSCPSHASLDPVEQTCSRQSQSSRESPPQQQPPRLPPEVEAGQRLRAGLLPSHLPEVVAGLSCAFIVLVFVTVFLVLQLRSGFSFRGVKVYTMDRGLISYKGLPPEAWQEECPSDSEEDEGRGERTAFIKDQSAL
Sequence of N-terminal Xaa-Pro-Lys N-methyltransferase 1 (Homo sapiens) (Q9BV86 whole entry, looked up): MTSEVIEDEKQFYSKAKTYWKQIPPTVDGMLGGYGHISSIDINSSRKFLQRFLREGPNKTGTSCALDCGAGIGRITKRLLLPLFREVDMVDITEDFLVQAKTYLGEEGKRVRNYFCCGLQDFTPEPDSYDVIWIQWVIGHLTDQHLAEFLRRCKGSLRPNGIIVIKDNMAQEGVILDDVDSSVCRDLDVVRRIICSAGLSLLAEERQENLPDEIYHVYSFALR

For the compound `Cc1cccc(-c2[nH]ncc2-c2ccc3ncccc3n2)n1`, the Potency entry in [1], in assay [2] and in [3] was “inactive” in each case.

With `O=c1ccc2ccc(O)c(O)c2o1`, the Potency in assay [1] was 39.8 µM (active). The Potency result in [2] and in assay [3] was “inactive” each time.

As to `Cc1c(C(=O)NN2CCCCC2)nn(-c2ccc(Cl)cc2Cl)c1-c1ccc(Cl)cc1`, the Potency in assay [4] was 23.3 µM (active); in [7], 16.5 µM (active); in [8] it was 18.5 µM (active); in assay [9], 20.8 µM (active). In addition, the Potency result in assay [5], in assay [6] and in [3] was “inactive” each time.

As for `Cc1cc(O)c2c(c1)C(=O)c1cc(O)cc(O)c1C2=O`, the Potency was 17.8 µM (active) in assay [1] and 15 µM (active) in [2]. In assay [3], the Potency entry was “inactive”.

For the compound `NC(=NCc1ccccc1)NC(=O)c1nc(Cl)c(N)nc1N`, the Potency is 56.2 µM (active) in assay [1] and 26.7 µM (active) in assay [2]. For the same compound, in [3], the Potency entry was “inactive”.

On to `CC(=O)N1CCN(c2ccc(OC[C@H]3CO[C@](Cn4ccnc4)(c4ccc(Cl)cc4Cl)O3)cc2)CC1`, for which the Potency in [1] is 50.1 µM (active). Also, the Potency result in assay [2] and in assay [3] was “inactive” each time.

In the case of `O=Nc1c(-c2c(O)[nH]c3cc(Br)ccc23)[nH]c2ccccc12`, in [1], the Potency was 14.1 µM (active).

For `NCCCCNCCCN`, the Potency entry in assay [1], in assay [2] and in assay [3] was “inactive” in each case.

In the case of `C[C@@H](c1ncncc1F)[C@](O)(Cn1cncn1)c1ccc(F)cc1F`, the Potency result in assay [1], in assay [2] and in [3] was “inactive” throughout.

Take `CNC[C@H](O)c1ccc(O)c(O)c1`: the Potency entry in assay [1], in assay [2] and in assay [3] was “inactive” each time.

Take `CC(C)c1ccc2c(c1)c(SC(C)(C)C)c(CC(C)(C)C(=O)O)n2Cc1ccc(Cl)cc1`: the Potency result in [1] and in assay [3] was “inactive” in each case. In addition, the Potency in assay [2] is 1.34 µM (active).

As to `CN(C)C(=O)[C@H](O)[C@H](Cc1ccccc1)NC(=O)c1cc2cc(Cl)ccc2[nH]1`, the Potency entry in [1], in assay [10] and in assay [11] was “inactive” throughout. Further, in assay [2], the Potency is 26.7 µM (active).

Take `Clc1ccc2c(N3CCN(CCCN4CCN(c5ccnc6cc(Cl)ccc56)CC4)CC3)ccnc2c1`: the Potency in assay [1] was 50.1 µM (active). Also, the Potency result in assay [2] and in assay [3] was “inactive” throughout.

As for `COc1cc2c(cc1OC)C1CC(=O)C(CC(C)C)CN1CC2` (stereo not given), the Potency result in assay [1], in [12], in assay [11] and in assay [3] was “inactive” in each case. Further, the Potency in assay [10] is 27.1 µM (active).

For `CCc1nc(N)nc(N)c1-c1ccc(Cl)cc1`, the Potency result in [13], in assay [10], in assay [2], in [12], in assay [11] and in assay [3] was “inactive” each time. In addition, the Potency in assay [8] was 10.4 µM (active).

As for `CC(=O)NC[C@H]1CN(c2ccc(N3CCOCC3)c(F)c2)C(=O)O1`, the Potency entry in [1], in assay [2] and in assay [3] was “inactive” in each case.

For `C[C@@H](N)C1CCC(C(=O)Nc2ccncc2)CC1` (stereo not given in full), the Potency entry in [1], in assay [2] and in assay [3] was “inactive” throughout.

In the case of `COc1ccccc1N1CCN(CCN(C(=O)C2CCCCC2)c2ccccn2)CC1`, the Potency result in assay [1] and in [2] was “inactive” in each case.

As to `COc1cc(C(C)=O)ccc1OCCCN1CCC(c2noc3cc(F)ccc23)CC1`, the Potency result in assay [14], in assay [5], in [13], in assay [6], in assay [15] and in assay [9] was “inactive” in each case. In addition, the Potency entry in assay [3] is “inactive”. In assay [8], the Potency was 18.5 µM (active).

As for `Nc1nc(N)c(N=O)c(OCC2CCCCC2)n1`, the Potency entry in assay [1], in assay [2] and in assay [3] was “inactive” each time.

Take `CC(C)Oc1ccc2c(=O)c(-c3ccccc3)coc2c1`: the Potency entry in [3] is “inactive”.

For the compound `CCCCCCCCCCCCCCCCCCCCCCO`, the Potency entry in assay [3] was “inactive”.

In the case of `O=C1c2ccccc2-c2n[nH]c3cccc1c23`, the Potency in assay [2] is 11.9 µM (active).

For the compound `Cc1nccn1CC1CCc2c(c3ccccc3n2C)C1=O` (stereo not given), the Potency result in assay [3] is “inactive”.

For `CC1Cc2ccccc2N1NC(=O)c1ccc(Cl)c(S(N)(=O)=O)c1` (stereo not given), in [3], the Potency entry is “inactive”.

On to `Cc1nc(-c2ccc(OCC(C)C)c(C#N)c2)sc1C(=O)O`, for which the Potency in [10] was 24.1 µM (active). The Potency result in [11] was “inactive”.

The values are drawn from PubChem BioAssay (NCATS).
